# Measurements as given in PubChem BioAssay (NCATS).
# Results filed as inconclusive are left out. Values without a mark were called inactive. Active and inactive are the calls of the source. Calls come from the whole dose curve; as a rule, active = well fitted inhibition curve with a large enough effect; inconclusive = small, poorly fitted or top-dose-only effect; inactive = flat fitted curve, though single readings scatter. Where a SMILES comes first, the peptide text is derived from it. [ ]: non-standard residue; d: D form. Hyp = O=C(O)[CH]1C[CH](O)CN1; Phe(ol) = N[CH](CO)Cc1ccccc1; Iva = CC[C](C)(N)C(=O)O; Aib = CC(C)(N)C(=O)O
# What was measured:
# HEK293 = assay: Cytotoxic Profiling of Annotated Libraries Using Quantitative High-Throughput Screening (AID 1296008); conditions: Five cell lines viability, CellTiter-Glo ATP luminescence, 48-72 h; max response: hits give low values; note: potency is the fitted concentration of half-maximal effect; for max response: % is set by controls: 0 for no effect and ±100 for the full control effect
# In short: (§1)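 Compounds were pin-transferred onto cells and incubated 48 or 72 hr at 37 degree Celsius, 95% humidity. CellTiter-Glo was added, plates sat 10 min at room temperature, then ATP-coupled luminescence was imaged as the viability read-out.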
# NIH3T3 = assay: as above; conditions: Five cell lines viability, CellTiter-Glo ATP luminescence, 48-72 h; max response: hits give low values
# In short: as §1
# HaCat [1] = assay: as above; conditions: Five cell lines viability, CellTiter-Glo ATP luminescence, 48-72 h; max response: hits give low values
# In short: as §1
# HACAT [2] = assay: qHTS assay to identify novel small-molecules to repurpose for Merkel cell carcinoma treatment (AID 1296009); conditions: MCC and control cell lines, CellTiter-Glo viability, 72 h; at 44.8 µM (top of the series) unless noted
# In short: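 qHTS format: cells treated with library compounds in DMSO across 8 (NPC) or 11 (MIPE) concentrations. Readout after 72 hr at 37 degree celsius was CellTiter-Glo luminescence.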
# KB-3-1 = assay: Cytotoxic Profiling of Annotated Libraries Using Quantitative High-Throughput Screening (AID 1296008); conditions: Five cell lines viability, CellTiter-Glo ATP luminescence, 48-72 h; max response: hits give low values; note: potency is the fitted concentration of half-maximal effect; for max response: % is set by controls: 0 for no effect and ±100 for the full control effect
# In short: as §1
# Note: nearly all actives have a fitted effect of over 60% in size.
smiles,measurement,setting,value
CCC1C(=O)N(C)c2cnc(Nc3ccc(C(=O)NC4CCN(C)CC4)cc3OC)nc2N1C1CCCC1 (stereo unspecified),max response,HEK293,-124%
same,Potency,NIH3T3,7.31 µM (active)
C=C1C(=O)OC2/C=C(/C)C3=CC(=O)C(C)(CC(OC(=O)/C(C)=C/COC(C)=O)C12)O3 (stereo unspecified),Potency,HEK293,2 µM (active)
same,Potency,NIH3T3,3.99 µM (active)
Fc1ccc(-n2cc(CCCCN3CCC4(CC3)OCc3ccccc34)c3ccccc32)cc1,Potency,HEK293,18.4 µM (active)
same,Potency,NIH3T3,16.4 µM (active)
O=c1ccc2ccc(OCCCCN3CCN(c4cccc5sccc45)CC3)cc2[nH]1,Potency,HEK293,11.6 µM (active)
same,max response,NIH3T3,-13.6%
C=C1CO[C@@]2(O[C@H]3CC4C5CC=C6C[C@@H](O)C[C@@H](O[C@@H]7OC[C@H](O)[C@H](O[C@@H]8OC[C@@H](O)[C@H](O)[C@H]8O)[C@H]7O[C@@H]7O[C@@H](C)[C@H](OC(C)=O)[C@@H](OC(C)=O)[C@H]7OC(C)=O)[C@]6(C)C5CC[C@]4(C)[C@@H]3[C@@H]2C)[C@@H](O)[C@H]1OC1OC(C)C(O)C(O)C1O (stereo partly specified),max response,HEK293,-19.9%
same,outcome,HaCat [1],inactive
same,outcome,NIH3T3,inactive
same,outcome,HACAT [2],inactive [at 9.27 µM]
CC(C)(C)Oc1ccc(OCC2Cc3ccccc3CN2C(=O)c2cccc3ccccc23)cc1 (stereo unspecified),Potency,HEK293,13 µM (active)
same,max response,NIH3T3,-2.51%
CC#C[C@@H](CC(=O)O)c1ccc(OCc2cccc(-c3ccc(C(F)(F)F)cc3)c2)cc1,max response,HaCat [1],-75.8%
same,max response,KB-3-1,-14.7%
Clc1ccc(Nc2nc3ccccc3c3nc(C4CCCCC4)[nH]c23)cc1Cl,Potency,HEK293,11.6 µM (active)
same,Potency,NIH3T3,20.6 µM (active)
Cc1ccc(O)cc1Nc1ccnc(Nc2cccc(C(N)=O)c2)n1,Potency,HEK293,14.6 µM (active)
same,Potency,NIH3T3,2.31 µM (active)
C/C(=N\N=C(N)N)c1cc(NC(=O)CCCCCCCCC(=O)Nc2cc(/C(C)=N/N=C(N)N)cc(/C(C)=N/N=C(N)N)c2)cc(/C(C)=N/N=C(N)N)c1,Potency,HEK293,7.31 µM (active)
same,outcome,HaCat [1],inactive
same,max response,NIH3T3,0.565%
same,outcome,HACAT [2],inactive
O=S(=O)(NCc1cccc2ccccc12)c1cc(Cl)c(Oc2cccc(N3CCNCC3)c2)s1,Potency,HEK293,10.3 µM (active)
same,Potency,NIH3T3,14.6 µM (active)
CCCC(CCC)C(=O)Nc1ccn([C@@H]2O[C@H](CO)[C@@H](O)C2(F)F)c(=O)n1,Potency,HEK293,6.51 µM (active)
same,Potency,NIH3T3,4.11 µM (active)
c1ccc(-c2cnn3cc(-c4ccc(OCCN5CCOCC5)cc4)cnc23)cc1,Potency,HEK293,2.31 µM (active)
same,outcome,HaCat [1],inactive
same,outcome,HACAT [2],inactive
CN(C)Cc1ccc(-c2cnn3c(-c4cccc(NC(=O)c5cccc(C(F)(F)F)c5)c4)ccnc23)cc1,Potency,HEK293,7.31 µM (active)
same,Potency,NIH3T3,16.4 µM (active)
C[C@@H]1CCCN1CCc1cc2cc(-c3ccc(C#N)cc3)ccc2o1,max response,HaCat [1],-29.3%
same,max response,KB-3-1,-23.6%
C[C@H](CN(C)C)Oc1nc(Nc2cc3cccc(Cl)c3cn2)cnc1C#N,Potency,HEK293,1.3 µM (active)
same,Potency,NIH3T3,2.06 µM (active)
Cc1sc2c(c1C)C(c1ccc(Cl)cc1)=N[C@@H](CC(=O)Nc1ccc(OCCOCCOCCOCCNc3cccc4c3C(=O)N(C3CCC(=O)NC3=O)C4=O)cc1)c1nnc(C)n1-2 (stereo partly specified),Potency,HEK293,0.0447 µM (active)
same,max response,NIH3T3,-54%
Cn1cc(-c2cnn3c(N)c(Br)c(C4CCCNC4)nc23)cn1 (stereo unspecified),Potency,HEK293,1.03 µM (active)
same,Potency,NIH3T3,6.51 µM (active)
CCC(C)(NC(=O)C(CCC(N)=O)NC(=O)C1CC(O)CN1C(=O)C(C)(C)NC(=O)C(C)(C)NC(=O)C(CC(C)C)NC(=O)CNC(=O)C(NC(=O)C(C)(C)NC(=O)C(C)(C)NC(=O)C(C)(C)NC(=O)C(Cc1ccccc1)NC(C)=O)C(C)C)C(=O)N1CC(O)CC1C(=O)NC(C)(C)C(=O)NC(CO)Cc1ccccc1 (stereo unspecified) (Ac-F[Aib][Aib][Aib]VGL[Aib][Aib][Hyp]Q[Iva][Hyp][Aib][Phe(ol)]; configuration not given here),max response,HEK293,-14.6%
same,outcome,HaCat [1],inactive
same,max response,NIH3T3,2.9%
same,outcome,HACAT [2],inactive [at 9.27 µM]
CCn1c(-c2nonc2N)nc2c(C#CCO)ncc(OCCCN)c21,Potency,HEK293,7.31 µM (active)
same,outcome,HaCat [1],inactive
same,outcome,NIH3T3,inactive
same,outcome,HACAT [2],inactive
Cc1cn(CCN2CCN(c3ccccc3-c3cc(C#N)cc(C(=O)NCCCN4CCCC4)c3)CC2)c2ccccc12,Potency,HEK293,14.8 µM (active)
same,Potency,NIH3T3,16.6 µM (active)
C=C1C(=O)O[C@@H]2C3=C(C)CCC[C@]3(C)CC[C@@]12O,Potency,HEK293,8.2 µM (active)
same,Potency,NIH3T3,14.6 µM (active)
O=C(Nc1ccc(-c2ccnc(Nc3ccc(N4CCOCC4)cc3)n2)cc1)C1CCCN1 (stereo unspecified),Potency,HEK293,6.51 µM (active)
same,outcome,HaCat [1],inactive
same,outcome,HACAT [2],inactive
CC(C)(N)c1ncc(-c2ccc(OC(F)(F)F)cc2)[nH]1,max response,HaCat [1],-18.6%
O=C(Nc1nc2cc(C(F)(F)F)cc(NC3CC3)n2n1)c1cccnc1,Potency,HaCat [1],4.61 µM (active)
same,Potency,KB-3-1,5.8 µM (active)
O=C(O)c1ccc(N2C(=O)/C(=C/c3ccc(-c4ccc([N+](=O)[O-])cc4)o3)C=C2c2ccccc2)cc1,max response,HEK293,-3.48%
same,outcome,HaCat [1],inactive
same,outcome,HACAT [2],inactive
COc1ccc(Oc2c(Cl)cnn(-c3cc(C)cc(C)c3)c2=O)cc1,Potency,HEK293,8.2 µM (active)
same,Potency,NIH3T3,25.9 µM (active)
C=C1C(=O)O[C@@H]2C[C@@]3(C)C[C@@H](O)C[C@H](C)C3=C[C@H]12,max response,HaCat [1],-8.34%
same,outcome,KB-3-1,inactive
